Laboratory results as given in ChEMBL document CHEMBL5308504, “Tm Shift (DSF) assay results for EUbOPEN Chemogenomics Library” (2023).
Several values for one entry are separate records, joined by “and”; a condition that tells them apart may be missing. Identical values can stand only once.

Tests used:
[1] = molecular target: Bromodomain-containing protein 4 (Homo sapiens) (UniProt O60885); settings: Compound concentration 20.0 uM, Protein concentration 2.0 uM, Result type QC Liability
[2] = molecular target: T1, Transcription intermediary factor 1-alpha (Homo sapiens) (UniProt O15164); settings: Compound concentration 20.0 uM, Protein concentration 2.0 uM, Result type QC Liability
T1 sequence (whole entry): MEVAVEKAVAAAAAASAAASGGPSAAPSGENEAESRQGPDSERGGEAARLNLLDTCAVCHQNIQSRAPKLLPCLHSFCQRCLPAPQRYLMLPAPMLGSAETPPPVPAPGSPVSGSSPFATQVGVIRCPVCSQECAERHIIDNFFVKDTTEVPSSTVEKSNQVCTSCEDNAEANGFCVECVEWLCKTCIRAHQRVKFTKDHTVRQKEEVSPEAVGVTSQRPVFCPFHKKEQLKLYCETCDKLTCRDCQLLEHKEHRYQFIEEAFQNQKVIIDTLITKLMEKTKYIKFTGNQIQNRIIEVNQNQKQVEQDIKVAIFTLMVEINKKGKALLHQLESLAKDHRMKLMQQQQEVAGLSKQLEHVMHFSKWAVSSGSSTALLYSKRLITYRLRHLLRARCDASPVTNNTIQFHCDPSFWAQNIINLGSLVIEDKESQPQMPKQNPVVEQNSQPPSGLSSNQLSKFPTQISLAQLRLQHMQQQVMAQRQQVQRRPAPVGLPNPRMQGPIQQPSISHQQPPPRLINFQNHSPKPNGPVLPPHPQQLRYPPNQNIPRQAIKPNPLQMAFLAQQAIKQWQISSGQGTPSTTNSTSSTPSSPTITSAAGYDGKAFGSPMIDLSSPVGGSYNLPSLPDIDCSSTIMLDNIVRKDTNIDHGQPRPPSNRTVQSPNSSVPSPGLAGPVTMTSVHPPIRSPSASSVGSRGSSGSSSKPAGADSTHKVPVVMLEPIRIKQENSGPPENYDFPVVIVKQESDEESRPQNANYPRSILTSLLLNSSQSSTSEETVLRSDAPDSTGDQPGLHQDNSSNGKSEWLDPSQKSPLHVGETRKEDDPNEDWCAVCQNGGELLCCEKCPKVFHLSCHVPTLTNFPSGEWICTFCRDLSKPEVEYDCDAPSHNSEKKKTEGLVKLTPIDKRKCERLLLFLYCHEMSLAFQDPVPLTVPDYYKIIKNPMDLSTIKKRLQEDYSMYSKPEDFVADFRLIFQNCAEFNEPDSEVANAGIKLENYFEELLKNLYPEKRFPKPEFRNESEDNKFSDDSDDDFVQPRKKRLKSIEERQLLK

CN[C@@H]1CC[C@@H](c2ccc(Cl)c(Cl)c2)c2ccccc21
ΔTm [1]: -1.03 °C
ΔTm [2]: -3.59 °C

CC(C)(O)CNC(=O)N1C(=O)N(c2cccc(C(F)(F)F)c2)C2=C(C(=O)CC2)[C@@H]1c1ccc(C#N)cc1
ΔTm [1]: -0.6 °C
ΔTm [2]: 0.83 °C

Cc1cc(SCc2sc(-c3ccc(C(F)(F)F)cc3)nc2C)ccc1OCC(=O)O
ΔTm [1]: -3.91 °C
ΔTm [2]: -2.79 °C

N=C(N)NCCC[C@H](NC(=O)CC1(CC(=O)N2CCN(C3c4ccccc4NC(=O)c4ccccc43)CC2)CCCC1)C(=O)NCCn1c(=O)n(-c2ccccc2)n(-c2ccccc2)c1=O (stereo partly drawn)
ΔTm [1]: 0.44 °C
ΔTm [2]: -2.38 °C

COc1ccc2c(O[C@@H]3C[C@H]4C(=O)N[C@]5(C(=O)NS(=O)(=O)C6(C)CC6)CC5/C=C\CCCCC[C@H](NC(=O)c5ccn(C)n5)C(=O)N4C3)cc(OC(C)C)nc2c1C (stereo partly drawn)
ΔTm [1]: 1.29 °C
ΔTm [2]: 0.91 °C

Cc1cc(=O)n(C)c2cc(N3C(=O)CC[C@H](NS(=O)(=O)CC(C)C)[C@H]3c3ccc(Cl)cc3)ccc12
ΔTm [1]: -3.01 °C
ΔTm [2]: -3.49 °C

Cc1cc2c(cc(C(=O)N[C@H](CO)c3ccc(S(=O)(=O)CC(=O)O)cc3)n2C)c(Cl)c1Cl
ΔTm [1]: 2.14 °C
ΔTm [2]: -0.18 °C

CNC(=O)c1c(F)cccc1Nc1nc(Nc2cc3c(cc2OC)CCN3C(=O)CN(C)C)nc2[nH]ccc12
ΔTm [1]: -1.02 °C
ΔTm [2]: -1.89 °C

COc1cc2nc(C)nc(NC3(c4ccccc4)CC3)c2cc1OC
ΔTm [1]: -0.74 °C
ΔTm [2]: 0.43 °C

CNC(=O)c1ccc(C)c(-n2c(C)cc(OCc3ccc(F)cc3F)c(Br)c2=O)c1
ΔTm [1]: -1.55 °C
ΔTm [2]: -2.58 °C

COc1cc2ncnc(Nc3ccc4c(cnn4Cc4ccccc4)c3)c2cc1OC
ΔTm [1]: -0.65 °C
ΔTm [2]: -2.15 °C

CC1(C)CCN(C(=O)C2CN(c3c4c(nc5ccnn35)CCNCC4)C2)C1
ΔTm [1]: -0.32 °C
ΔTm [2]: 0.23 °C

CN(C)C/C=C/C(=O)Nc1cccc(S(=O)(=O)N2CCC(NC(=O)c3n[nH]cc3NC(=O)c3c(Cl)cc(Cl)cc3Cl)CC2)c1
ΔTm [1]: -1.08 °C
ΔTm [2]: 0.7 °C

COc1cc(-c2cncc(-c3ccc(N4CCN(C(C)C)CC4)cc3)c2C)cc(F)c1C(N)=O
ΔTm [1]: -2.5 °C
ΔTm [2]: -3.06 °C

CN1C(=O)Cc2ccc(-c3ccc(C[C@@H](C#N)NC(=O)[C@@H]4N[C@H]5CC[C@@H]4C5)c(F)c3)cc21
ΔTm [1]: -1.1 °C
ΔTm [2]: 0.19 °C

O=C(O)c1ccnc(N2CC(O)(c3ccc(OCc4c(-c5c(Cl)cccc5Cl)noc4C4CC4)cc3Cl)C2)c1
ΔTm [1]: -4.33 °C
ΔTm [2]: -1.77 °C

CC(=O)c1c(C)c2cnc(Nc3ccc(N4CCNCC4)cn3)nc2n(C2CCCC2)c1=O
ΔTm [1]: -1.52 °C and 0.07 °C
ΔTm [2]: -1.97 °C and -2.09 °C

Cc1sc(C(=O)c2cncnc2N[C@@H]2C[C@H](COS(N)(=O)=O)[C@@H](O)C2)cc1[C@@H]1NCCc2ccc(Cl)cc21
ΔTm [1]: -4.45 °C
ΔTm [2]: -0.84 °C

Cc1cc2nc(N3CCC(C(=O)NC4CCCC4)CC3)n(C(C)C)c2cc1C
ΔTm [1]: -0.57 °C
ΔTm [2]: -0.87 °C

Cc1ccc(NC(=O)c2ccc3c(c2)OCCO3)cc1NC(=O)c1ccc2nc(OCCN3CCCC3)ccc2c1
ΔTm [1]: -12.8 °C
ΔTm [2]: -0.86 °C

O=C(CCCCCCc1ccccc1)c1ncc(-c2ccccn2)o1
ΔTm [1]: -1.06 °C
ΔTm [2]: -0.23 °C

c1ccc2c(-c3coc4cc(-c5ccc(N6CCNCC6)cc5)cnc34)ccnc2c1
ΔTm [1]: -1.89 °C
ΔTm [2]: -2.14 °C

CN(C)C/C=C/C(=O)Nc1ccc(C(=O)Nc2cccc(Nc3ncc(Cl)c(-c4c[nH]c5ccccc45)n3)c2)cc1
ΔTm [1]: -2.3 °C
ΔTm [2]: -1.56 °C

C=C1/C(=C\C=C2/CCC[C@]3(C)[C@@H]([C@H](C)CCCC(C)(C)O)CC[C@@H]23)C[C@@H](O)C[C@@H]1O
ΔTm [1]: -7.29 °C
ΔTm [2]: -4.59 °C

C/C(=C\C(=O)Nc1ccccc1C(=O)O)c1ccc2ccccc2c1
ΔTm [1]: -0.82 °C
ΔTm [2]: 0.61 °C

O=c1[nH]c(CS[C@H]2CC[C@H](O)CC2)nc2cc(OCC3CC3)cc(F)c12
ΔTm [1]: -0.97 °C
ΔTm [2]: -3.28 °C

C[C@@H]1CCNC(=O)c2cc3ccc(C(=O)Nc4nc5ccccc5n4CCCN(C)C)cc3n21
ΔTm [1]: -0.87 °C
ΔTm [2]: -0.45 °C

O=C(O)Cc1ccc(CCNS(=O)(=O)c2ccc(Cl)cc2)cc1
ΔTm [1]: -1.74 °C
ΔTm [2]: -0.53 °C

COc1cc(F)ccc1-c1ncnc(Nc2cccc(C[S@](C)(=N)=O)c2)n1
ΔTm [1]: 0.48 °C
ΔTm [2]: -1.99 °C

CCOC(=O)/N=C(\N)c1ccc(OCc2cccc(COc3ccc(C(C)(C)c4ccc(OC(=O)OCC)cc4)cc3)c2)cc1
ΔTm [1]: -10.4 °C
ΔTm [2]: -0.45 °C

Cn1cc(NC(=O)c2ccc3nc4n(c3c2)CCCNC4=O)nc1C(=O)NC1CCCC1
ΔTm [1]: -1.16 °C
ΔTm [2]: -2.92 °C

O=C(O)c1ccc(CN2C[C@@H]3C[C@H]2CN3Cc2ccc(Oc3ccc(-c4ncco4)cc3)cc2)cc1
ΔTm [1]: -2.1 °C
ΔTm [2]: -1.06 °C

CC(C)N(C(=O)C1CCOCC1)c1cc(F)c(Oc2ncc(Cn3nccn3)cc2C(F)(F)F)cc1C(=O)O
ΔTm [1]: -3.14 °C
ΔTm [2]: 0.13 °C

Cc1ncsc1-c1ccc(CNC(=O)[C@@H]2C[C@@H](O)CN2C(=O)[C@@H](NC(=O)CCCCNC(=O)c2ccc(-c3ccc(N4CCN(C)CC4)c(NC(=O)c4c[nH]c(=O)cc4C(F)(F)F)c3)cc2)C(C)(C)C)cc1
ΔTm [1]: -6.12 °C
ΔTm [2]: -1.25 °C

CCN(C(=O)CO)[C@H]1CN(/C(=N\C#N)Nc2cccc(OC(F)F)c2)N=C1c1ccc(Cl)c(Cl)c1
ΔTm [1]: 3.5 °C
ΔTm [2]: 0.3 °C

O=C(Nc1ccc(C(O)(C(F)(F)F)C(F)(F)F)cc1)c1ccc(C(F)(F)F)cc1
ΔTm [1]: -1.03 °C
ΔTm [2]: -0.53 °C

Cc1cnc(Nc2ccc(C(=O)N3CCN(C)CC3)cc2)nc1N[C@@H]1CCC[C@@H]1C(N)=O
ΔTm [1]: -1.32 °C
ΔTm [2]: -3.2 °C

O=C(O)c1ccc2c(c1)nc(NCc1ccccc1)c1ncncc12
ΔTm [1]: -2.21 °C
ΔTm [2]: 0.06 °C

Cc1c(-c2c(F)cc(C(N)=O)c3[nH]c4c(c23)CC[C@H](C(C)(C)O)C4)cccc1-n1c(=O)c2cccc(F)c2n(C)c1=O
ΔTm [1]: -0.86 °C
ΔTm [2]: 0.6 °C

CC(C)(O)CNC(=O)N1C(=O)N(c2cccc(C(F)(F)F)c2)C2=C(C(=O)CC2)[C@H]1c1ccc(C#N)cc1
ΔTm [1]: 0.34 °C
ΔTm [2]: 0.22 °C

O=C(O)c1cc(F)c2nc(N3[C@@H]4CC[C@H]3C[C@@H](OCc3c(-c5ccccc5OC(F)(F)F)noc3C3CC3)C4)sc2c1
ΔTm [1]: -7.4 °C
ΔTm [2]: -1.62 °C

C#Cc1cnc2[nH]cc(-c3cccc4c3CCN4C(=O)[C@@H]3CCCN3C#N)c2c1
ΔTm [1]: -0.57 °C
ΔTm [2]: -0.61 °C

NC(=O)OC[C@H](NC(=O)Cn1nc(-c2ccc(Cl)cc2)n(C[C@H](O)C(F)(F)F)c1=O)c1cccc(C(F)(F)F)c1
ΔTm [1]: 0.39 °C
ΔTm [2]: 0.59 °C

CCOCCn1cc(C(=O)Nc2ccc(-n3nc(-c4cccnc4)cc3C(F)(F)F)cn2)ccc1=O
ΔTm [1]: -2.09 °C
ΔTm [2]: 0.27 °C
